The text below walks through data of ChEMBL document CHEMBL1157539, “Thousands of chemical starting points for antimalarial lead identification” (Nature, 2010).

Holding throughout (assay type): functional
For experiment [1], the system named is Plasmodium falciparum. In words: GSK_TCMDC: Inhibition of Plasmodium falciparum 3D7 in whole red blood cells, using parasite LDH activity as an index of growth. Test compounds present at 2uM.
The subject of experiment [2] is Plasmodium falciparum. In words: GSK_TCMDC: Inhibition of Plasmodium falciparum Dd2 in whole red blood cells, using parasite LDH activity as an index of growth. Test compounds present at 2uM.
Another experiment relates to HepG2. In words: GSK_TCMDC: Percent inhibition of human HepG2 cell line. Test compounds present at 10uM.

On to `CN1CCN(CCCCCNc2c3ccccc3nc3ccccc23)CC1.Cl`, for which the Inhibition came to 99% in the experiment on Plasmodium falciparum [1], 0% with Plasmodium falciparum [2] and 57% in the experiment on HepG2.

As for `CC(C)NCc1ccc(-c2cccc(NC(=O)c3cccc(Cl)c3)c2)cc1.O=C(O)C(F)(F)F`, the Inhibition with Plasmodium falciparum [1] amounted to 100%; in the experiment on Plasmodium falciparum [2] it was 87%; in the experiment on HepG2, 24%.

As to `CC1CCN(C(=O)C(Cc2c[nH]c3ccccc23)NS(=O)(=O)c2ccc(Cl)cc2)CC1` (stereo not drawn), the Inhibition in the experiment on Plasmodium falciparum [1] stood at 100%; in the experiment with Plasmodium falciparum [2] it was 99%; with HepG2, 0%.

Take `CCOc1cc(C(=O)NC2CCN(Cc3ccccc3)CC2)ccc1-c1nc2cc(Cl)c(Cl)cc2[nH]1`: the results for the Inhibition in the experiment on Plasmodium falciparum [1], with Plasmodium falciparum [2] and in the experiment on HepG2 were 100%, 99% and 24%, respectively.

On to `COc1ccccc1COc1c(C)nc(N)nc1N.Cl`, for which the Inhibition in the experiment with Plasmodium falciparum [1] is reported as 98%; in the experiment with Plasmodium falciparum [2], 1%; in the experiment with HepG2 it was 32%.

As for `O=C(c1cc(-c2cccs2)n[nH]1)N1CCN(S(=O)(=O)c2ccc(Cl)cc2)CC1`, the Inhibition was 96% in the experiment on Plasmodium falciparum [1], 95% with Plasmodium falciparum [2] and 0% with HepG2.

Take `N#Cc1cccc(NC(=O)Nc2ccc(-c3cccc(-c4nc5cc(F)ccc5[nH]4)c3)cc2)c1`: the figures for the Inhibition in the experiment with Plasmodium falciparum [1], with Plasmodium falciparum [2] and with HepG2 were 100%, 100% and 64%, respectively.

As to `Cc1cccc(NC(=S)NC2CCN(CCCCCNC(=O)/C=C/c3ccc(Cl)c(Cl)c3)CC2)c1`, the Inhibition with Plasmodium falciparum [1] is given as 97%; in the experiment with Plasmodium falciparum [2], 19%; with HepG2, 14%.

In the case of `CN1CCN(c2ccnc3cc4c(cc23)N(C(=O)Nc2ccc3c(c2)CCCC3=O)CC4)CC1.Cl`, the results for the Inhibition with Plasmodium falciparum [1], in the experiment on Plasmodium falciparum [2] and in the experiment on HepG2 were 100%, 64% and 5%, respectively.

In the case of `CCNc1cc(C(=O)N[C@@H](Cc2ccccc2)[C@H](O)CNCCC(C)(C)C)c(F)c(N2CCCCS2(=O)=O)c1.O=CO`, the Inhibition is on record as 98% with Plasmodium falciparum [1], 93% in the experiment with Plasmodium falciparum [2] and 2% in the experiment on HepG2.

For the compound `O=C(NCCCCCN1CCC(c2c[nH]c3ccccc23)CC1)Nc1ccc(Cl)cc1Cl`, the Inhibition was 99% in the experiment on Plasmodium falciparum [1], 15% with Plasmodium falciparum [2] and 71% in the experiment with HepG2.

As to `CN1CCN(CCCN(Cc2cccc(-c3cccc(CNC4CCCC4)c3)c2)C(=O)/C=C/c2ccccc2)CC1.O=C(O)C(F)(F)F`, the Inhibition in the experiment with Plasmodium falciparum [1] came out at 100%; in the experiment on Plasmodium falciparum [2] it was 99%; in the experiment with HepG2, 84%.

For the compound `Cl.NC(=O)c1cccc(Nc2nccc(Nc3ccc(Oc4cccc(Cl)c4)c(Cl)c3)n2)c1`, the figures for the Inhibition in the experiment on Plasmodium falciparum [1], with Plasmodium falciparum [2] and in the experiment on HepG2 were 93%, 12% and 0%, respectively.

For the compound `CN1CCN(c2cc3c(cc2Cl)CCN3C(=O)Nc2ccc(NC(=O)c3ccc(C(F)(F)F)cc3)cc2)CC1.Cl`, the Inhibition in the experiment on Plasmodium falciparum [1] stood at 100%; in the experiment with Plasmodium falciparum [2], 99%; in the experiment on HepG2, 98%.

On to `CN(c1ccc(F)cc1)S(=O)(=O)c1ccc(Cl)c(C(=O)Nc2cccc(C#N)c2)c1`, for which the results for the Inhibition with Plasmodium falciparum [1], in the experiment with Plasmodium falciparum [2] and with HepG2 were 95%, 58% and 5%, respectively.

Take `O=C(NCCCCN1CCC(c2ccc3c(c2OCCOCCO)CCCC3)CC1)c1ccc(-c2ccc(C(F)(F)F)cc2)cc1`: the Inhibition in the experiment on Plasmodium falciparum [1] turned out to be 97%; in the experiment with HepG2 it was 44%.

With `S=C(Nc1ccc(Cl)cc1)Nc1ccc(Nc2ccccc2)cc1`, the Inhibition in the experiment with Plasmodium falciparum [1] is listed as 84%; in the experiment with HepG2, 14%.

As for `CNCCNCc1cccc(-c2ccc(-c3nc4ccccc4[nH]3)cc2)c1.O=C(O)C(F)(F)F`, the Inhibition was determined as 99% in the experiment with Plasmodium falciparum [1], 27% in the experiment on Plasmodium falciparum [2] and 13% in the experiment with HepG2.

For the compound `Cc1ccc(CNC(=O)c2ccc(CN3CCCN(Cc4ccsc4)CC3)cc2)cc1.O=C(O)C(F)(F)F`, the Inhibition was determined as 93% with Plasmodium falciparum [1], 0% in the experiment on Plasmodium falciparum [2] and 16% with HepG2.

In the case of `c1ccc(Oc2ccc(Nc3ccnc4cc(-c5cccc(CNCCN6CCOCC6)c5)ccc34)cc2)cc1`, the values for the Inhibition in the experiment with Plasmodium falciparum [1], in the experiment with Plasmodium falciparum [2] and in the experiment on HepG2 were 100%, 98% and 12%, respectively.

On to `O=C(/C=C/c1ccc(Cl)cc1)NCCCCCN1CCCN(C(=O)Nc2cccc(Cl)c2)CC1`, for which the figures for the Inhibition in the experiment on Plasmodium falciparum [1], in the experiment with Plasmodium falciparum [2] and in the experiment on HepG2 were 85%, 10% and 19%, respectively.

As to `CCc1ccc(NC(=O)c2cccc(CN3CCCN(Cc4ccc(OC)cc4)CC3)c2)cc1.O=C(O)C(F)(F)F`, the Inhibition in the experiment on Plasmodium falciparum [1] came out at 97%; in the experiment with Plasmodium falciparum [2], 0%; in the experiment on HepG2 it was 35%.

`CCc1nc(N)nc(N)c1-c1ccccc1`: the Inhibition came out at 92% with Plasmodium falciparum [1], 1% with Plasmodium falciparum [2] and 53% in the experiment on HepG2.

With `Cc1cc(-c2ccc3c(c2)CC[C@@H](N[C@@H](C)c2ccccc2)C3)cnc1N.Cl`, the results for the Inhibition in the experiment on Plasmodium falciparum [1], in the experiment with Plasmodium falciparum [2] and with HepG2 were 98%, 7% and 3%, respectively.

`COc1ccc(-c2cccc(NC(=O)c3cccc(C#N)c3)c2)cc1CNC(C)C.O=C(O)C(F)(F)F`: the Inhibition in the experiment with Plasmodium falciparum [1] is recorded as 100%; with Plasmodium falciparum [2], 51%; in the experiment with HepG2, 22%.

For the compound `Cc1ccc(-c2ccc3c(c2)C=C(C(=O)NCC2CCN(CC4CCN(C(=O)/C=C/c5ccc(Cl)c(Cl)c5)CC4)CC2)CCC3)cc1`, the Inhibition in the experiment on Plasmodium falciparum [1] was 99%; in the experiment on Plasmodium falciparum [2], 70%; in the experiment with HepG2 it was 96%.

Turning to `Cc1ccc(Nc2nc(C)cc(NC3CCN(C)CC3)n2)cc1`, the Inhibition with Plasmodium falciparum [1] came to 100%; in the experiment on Plasmodium falciparum [2], 21%; with HepG2, 14%.

For `C=C[C@H]1CN2CC[C@H]1C[C@@H]2[C@@H](O)c1ccnc2ccc(OC)cc12` [QUINIDINE], the figures for the Inhibition in the experiment on Plasmodium falciparum [1], in the experiment with Plasmodium falciparum [2] and in the experiment with HepG2 were 98%, 95% and 0%, respectively.

Turning to `COc1ccc(F)cc1-c1cccc(CNC2CCN(CC3Cn4c(=O)ccc5ccc(F)c3c54)CC2)c1.O=C(O)C(F)(F)F` (stereo not drawn), the figures for the Inhibition in the experiment with Plasmodium falciparum [1], in the experiment with Plasmodium falciparum [2] and with HepG2 were 100%, 27% and 46%, respectively.

Consider `Cc1ccc(Nc2nccc(NCC(O)c3ccc(C(F)(F)F)cc3)n2)cc1` (stereo not drawn), for which the Inhibition in the experiment on Plasmodium falciparum [1] was 100%; in the experiment on Plasmodium falciparum [2] it was 100%; in the experiment with HepG2, 53%.

The Inhibition is the drop in the measured response relative to a control, in per cent. Read a low Inhibition as a response near the control.
